Screens (PubChem BioAssay)
Shown is part of a subset that was picked to be rich in hits.
Tgondii IFNg: inhibitors of Toxoplasma gondii growth with IFN-gamma; Toxoplasma gondii growth in IFN-gamma-treated host cells; hits give low values; activity change, negative = inhibition, % (test concentration not listed); hit rate 3.8% among 69,000; AID 1259416; in the data active = activity change below about -70%, passing the limit was not always enough;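 also: host cells are HeLa cells infected with Toxoplasma gondii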
* marks the source's active call; other numbers are inactive results; ! = a repeat was not active.

How did Cc1ccc2c(c1)c1cccc3c1n2CCN3CCC#N do in these assays?
Tgondii IFNg: -103*

What do the screens show for `CCOc1ccc2nc(NS(=O)(=O)c3ccc(NC(C)=O)cc3)sc2c1`?
Tgondii IFNg: 5

What do the screens show for `CC(NC(=O)Cc1nc2ccccc2[nH]1)c1ccc(O)c(F)c1` (centres undefined)?
Tgondii IFNg: -4

Results for CCN1c2ccccc2-n2cccc2C12CCN(C(=O)Nc1ccccc1C(F)(F)F)CC2 ?
Tgondii IFNg: 185

Results for Cc1cccc(-c2nnc(-c3nc(Nc4ccc(C)c(F)c4)c4ccccc4n3)o2)c1 ?
Tgondii IFNg: 52

How did Nc1nccc2c1ncn2[C@@H]1C=C(CO)[C@@H](O)[C@H]1O do in these assays?
Tgondii IFNg: -78*

What do the screens show for `C[C@H](CCC(=O)NCC(=O)O)[C@H]1CCC2C3C(C[C@H](O)[C@@]21C)[C@@]1(C)CC[C@@H](O)CC1C[C@H]3O` (some centres undefined)?
Tgondii IFNg: 13

How did O=C(NCC1OCCc2cn(CC3CCOCC3)nc21)c1ccccc1 (centres undefined) do in these assays?
Tgondii IFNg: 27

What do the screens show for `COc1ccc(-c2nc3c(s2)CN(C(=O)Nc2cc(C)ccc2C)CC3)cc1`?
Tgondii IFNg: 78

Results for CCOc1ccc(-c2nc(Cn3c(=O)c4c(C)cc(C)nc4n(C)c3=O)c(C)o2)cc1OC ?
Tgondii IFNg: 4

How did CC(C)COCC(CN(Cc1ccccc1)c1ccccc1)N1CCCC1 (centres undefined) do in these assays?
Tgondii IFNg: -76*!

What do the screens show for `Fc1cnc(N2CCC3(C2)CN(c2nncs2)CCC3(F)F)nc1` (centres undefined)?
Tgondii IFNg: 8

How did Cc1ccc(CN2C[C@H]3OCCN(CCN4CCCC4)[C@H]3C2)s1 do in these assays?
Tgondii IFNg: -5

Results for CCOc1cccc(C2c3[nH]c4ccccc4c3CCN2C(=O)Cc2cccs2)c1 (centres undefined) ?
Tgondii IFNg: inactive

What do the screens show for `CSc1nc(Cl)c(-c2ccccc2)c(N2CCC(C(C)=O)(c3ccccc3)CC2)n1`?
Tgondii IFNg: -66

What do the screens show for `Clc1cc2c(c(CSc3ccccc3C3=NCCCN3)c1)OCOC2`?
Tgondii IFNg: 38

How did C[C@@H]1CN([C@H](C)CO)C(=O)c2ccccc2-c2ccccc2CO[C@H]1CN(C)C(=O)Nc1cccc(C(F)(F)F)c1 do in these assays?
Tgondii IFNg: -37

How did O=C(NCCC1COc2ccccc2O1)c1ccc(-c2ccsc2)nc1 (centres undefined) do in these assays?
Tgondii IFNg: -6

What do the screens show for `Cc1ccc(S(=O)(=O)N(C)C[C@H]2OCCCC[C@H](C)Oc3ccc(NC(=O)c4ccncc4)cc3C(=O)N([C@@H](C)CO)C[C@@H]2C)cc1`?
Tgondii IFNg: -98*

What do the screens show for `Cc1cc(C(=O)NC(CC(C)C)c2ncnn2C)nc(C)n1` (centres undefined)?
Tgondii IFNg: 1

Results for CC(C)(C)c1cnc(CSc2cnc(NC(=O)C3CCNCC3)s2)o1 ?
Tgondii IFNg: -72*

Results for c1ccc(-c2nnc3n2C2(CCCCC2)Cc2ccccc2-3)cc1 ?
Tgondii IFNg: -66

Results for O=C(Cc1c[nH]c2ccccc12)N1CCCC(CO)(Cc2ccccc2)C1 (centres undefined) ?
Tgondii IFNg: -3

How did Clc1ccc2c(c1)NC(c1cccc3ccccc13)O2 (centres undefined) do in these assays?
Tgondii IFNg: 96

Results for COc1ccc(S(=O)(=O)N2CCC3(CC2)Nc2cc(C)ccc2-n2cccc23)cc1Cl ?
Tgondii IFNg: 13

What do the screens show for `CCN1CC(NC(=O)c2c(O)cccc2O)CC1=O` (centres undefined)?
Tgondii IFNg: -2

What do the screens show for `COc1ccc2[nH]cc(CCNc3ccc(S(=O)(=O)C(C)(C)C)nn3)c2c1`?
Tgondii IFNg: -5

What do the screens show for `O=C1CSC(=O)N1C/C=C/CN1C(=O)CSC1=O`?
Tgondii IFNg: 1

How did COc1ccc(-c2cc(C(=O)NC(C)c3ccc(N4CCOCC4)cc3)nn2C)cc1 (centres undefined) do in these assays?
Tgondii IFNg: 65

What do the screens show for `COc1ccc(C(=O)N(Cc2cccc(OC)c2)C2(C(=O)NCc3ccccc3)CCN(C(C)=O)CC2)cc1`?
Tgondii IFNg: -83*

What do the screens show for `O=C(Nc1ccc(-c2nc(-c3ccccc3)co2)cc1)Nc1ccccc1F`?
Tgondii IFNg: 68

Results for CCOC(=O)c1nn(CCc2ccccc2)c2c1CN(C(=O)CCc1nc3ccccc3s1)CC2 ?
Tgondii IFNg: -37

Results for COc1c/c(=C2\C=c3ccccc3=N2)[nH]/c1=C\c1[nH]c(C)cc1C ?
Tgondii IFNg: -85*

Results for CCNc1ncc(CN(C)Cc2cccc3ncccc23)cn1 ?
Tgondii IFNg: -30

Results for COc1cc(-c2ccccc2Cl)ccc1NC(C)=O ?
Tgondii IFNg: 15

How did O=C(O)[C@H](O)[C@H](O)[C@@H](O)[C@H](O)[C@H](O)CO do in these assays?
Tgondii IFNg: 14

Results for OC1(c2ccccc2)c2ccccc2-c2ccccc21 ?
Tgondii IFNg: 26

What do the screens show for `CCOc1ccccc1NC(=O)c1cnccn1`?
Tgondii IFNg: -46
